The nature of assay [1]: yeast 75Q aggregation reduction – 75Q-TubU reporter (AID 1593). The note with it: Yeast 75Q polyglutamine aggregation reporter.
The nature of assay [2]: blockers of cytochrome c efflux from mitochondria – biochemical, purified mitochondria (AID 1603).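 Note: mouse liver mitochondria challenged with calcium chloride; signal normalized to the plate average as 100%.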 Conditions: stronger effect = lower value.
A short description of assay [3]: polyglutamine aggregate formation blockers (AID 1604). Conditions: polyglutamine-induced protein aggregation inhibition assay; stronger effect = higher value; tested at 2.5 µM.
A short description of assay [4]: P. berghei load reduction in hepatocytes – cell-based, HepG2, luciferase luminescence, HepG2 viability, primary screen (AID 624349).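 Note: 100% = mean of DMSO negative control wells on the same plate.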 Conditions: P. berghei liver stage in HepG2, luciferase luminescence, concentration not given here; parasite load remaining: stronger effect = lower value; viability: measured here: HepG2 viability without parasites.
Assay [5] in a line: Wnt pathway potentiators raising nuclear beta-catenin – imaging, WNT3A-conditioned medium, mouse C2C12, NPC library, primary screen (AID 1117326; in the data active = nuclear beta-catenin stimulation mostly above about 4.2%, no sharp cut-off; inactive = mostly below about 10%). Conditions: stronger effect = higher value.
Assay [6] in a line: stimulators of insulin release from INS-1E, primary screen, cell-based, 5 mM glucose, NPC library (AID 1117329;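 active = compound raises insulin release from rat beta cells at 5 mM glucose, no numeric limit stated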). The note with it: rat INS-1E insulin secretion, at 10 µM, stronger effect = higher value.
Assay [7] is described as follows: growth inhibition of GSK3B-pretreated HCT116 cells – cell-based, CellTiter-Glo, 0.2 to 20 µM (AID 1117336;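 active = compounds lowering colon cancer cell viability after pretreatment blocking the GSK3B kinase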). Conditions: HCT116 viability after GSK3B inhibitor, at 20 µM, stronger effect = higher value.
A short description of assay [8]: inhibition of endothelial tube formation, primary screen, imaging, VEGF stimulated, CD31 staining, tube area, NPC library (AID 1117340;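 active = compound that reduces growth-factor-driven endothelial tube area in a mixed cell culture, no cutoff stated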). Conditions: VEGF-stimulated ADSC/ECFC co-culture, at 10 µM, stronger effect = higher value.
The nature of assay [9]: GLP1 release stimulators, primary, NCI-H716, NPC library (AID 1117341;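 active = compound raises GLP1 secretion from the human gut endocrine cells, with no numeric limit stated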). Conditions: NCI-H716 cells, at 10 µM, stronger effect = higher value.
The nature of assay [10]: HCT116 colon cancer cell growth inhibition, primary screen, CellTiter-Glo luminescence, NPC library (AID 1117342;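 active = compounds that lower survival of HCT116 colon cancer cells in the luminescence readout, no numeric limit stated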). The note with it: at 20 µM (top of the series).
The nature of assay [11]: reduced SW480 viability measured with CellTiter-Glo, NPC library, primary (AID 1117343;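 active = compounds that lower viability of the colon cancer cells in the luminescence readout, with no numeric limit stated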). The note with it: CellTiter-Glo luminescence; at 20 µM (top of the series). A general note: In ATP-based viability assays light output follows the ATP content of the culture.
Assay [12] is described as follows: NPC library primary testing for decreased DLD-1 cell viability via CellTiter-Glo (AID 1117346;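 active = compounds that lower survival of DLD-1 colon cancer cells in the luminescence readout, no cutoff given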). Conditions: DLD-1 viability, CellTiter-Glo luminescence; at 20 µM (top of the series).
In assay [13] the target is 6-phosphogluconate dehydrogenase, decarboxylating (Homo sapiens) (UniProt P52209). Kind of assay: inhibition of human phosphogluconate dehydrogenase – biochemical, recombinant enzyme, NADPH absorbance, primary screen (AID 1159550;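 active = at least 20% inhibition of 6-phosphogluconate dehydrogenase activity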). Conditions: recombinant 6PGD, NADPH absorbance 341 nm; at 10 µM; stronger effect = higher value.
Sequence of 6-phosphogluconate dehydrogenase, decarboxylating (Homo sapiens) (P52209 whole entry, looked up): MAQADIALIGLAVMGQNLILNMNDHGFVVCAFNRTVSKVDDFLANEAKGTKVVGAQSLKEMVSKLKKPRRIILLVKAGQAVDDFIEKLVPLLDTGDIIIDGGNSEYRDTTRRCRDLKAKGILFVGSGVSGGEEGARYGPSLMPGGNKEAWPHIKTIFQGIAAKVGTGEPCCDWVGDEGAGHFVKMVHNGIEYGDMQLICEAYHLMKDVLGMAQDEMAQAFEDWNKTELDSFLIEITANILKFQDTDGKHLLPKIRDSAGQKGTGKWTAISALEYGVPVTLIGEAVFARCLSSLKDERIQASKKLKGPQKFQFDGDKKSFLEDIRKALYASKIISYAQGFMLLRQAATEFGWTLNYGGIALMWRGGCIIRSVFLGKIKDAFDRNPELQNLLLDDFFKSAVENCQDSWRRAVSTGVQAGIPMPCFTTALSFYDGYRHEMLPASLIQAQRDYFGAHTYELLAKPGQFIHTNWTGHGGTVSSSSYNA
A short description of assay [14]: EMT-state selective cytotoxicity in co-culture – imaging, PC-3E GFP, TEM4-18 mCherry, primary screen (AID 1345086;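 active = compounds killing one labelled cell type while sparing the other, by normalised counts and ratio limits, not self-fluorescent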;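 for all read-outs here: cells exposed to compound for 72 h before imaging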;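 for red/green cell ratio (normalised): normalised mesenchymal count divided by normalised epithelial count so high means epithelial killing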). The note with it: PC-3E GFP / TEM4-18 mCherry co-culture, imaging cell counts, at 1 µM; for red/green cell ratio (normalised): actives lie on both sides.
Assay [15] concerns Aerobactin synthetase IucA (Klebsiella pneumoniae hvKP1). Kind of assay: IucA enzyme inhibition, primary screen, biochemical, Spectrum library (AID 1346200; call rule not given here;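 note: 100% = wells without compound and 0% = wells lacking enzyme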). The note with it: malachite green pyrophosphate, A620, at 8 µM, stronger effect = lower value.
Assay [16] in a line: viability loss with induced miR-34 in A549 – imaging, A549 dox-inducible miR-34, nuclei and caspase counts, primary screen (AID 1347080;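 active = compounds whose cell count with miR-34 switched on is under 0.7 times the count with it off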). The note with it: A549 miR-34 inducible, Hoechst nuclei count, 48 h.
A short description of assay [17]: MELAS cybrid and Rieske KO viability enhancers – cell-based, MELAS cybrids, Rieske KO mouse fibroblasts, CellTiter-Glo, primary screen (AID 1508586;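 active = mean z-score across replicates of 1.96 or higher in either the MELAS or the Rieske mutant cell line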;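 note: z relative to plate mean and SD of compound and empty wells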). Conditions: low glucose.
Assay [18] has as its target NAD(+) hydrolase SARM1 (Homo sapiens) (UniProt Q6SZW1). The experiment in a line: blocking NAD cleavage by SARM1 SAM-TIR – cell lysate, NAD-Glo luminescence (AID 1508614;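 active = compound whose remaining NAD level is above about 45 nM, limit read from the data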;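 note: higher remaining NAD means stronger inhibition of SARM1 NADase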). Conditions: SAM-TIR HEK293T lysate NADase, at 1 µM, stronger effect = higher value.
The target of assay [19] is Mitogen-activated protein kinase 7 (Homo sapiens) (UniProt Q13164). Kind of assay: Gal4-ERK5 driven luciferase induction – cell-based, HTS, primary screen (AID 1508626;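 active = luciferase signal above three times the same-plate solvent-only control wells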;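 note: luciferase driven by Gal4-ERK5 fusion binding five Gal4 sites before minimal TATA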). Conditions: HeLa Gal4-ERK5 transactivation, 18 h, at 5 µM, stronger effect = higher value.
Sequence of Mitogen-activated protein kinase 7 (Homo sapiens) (Q13164 whole entry, looked up, the tested form may be a part): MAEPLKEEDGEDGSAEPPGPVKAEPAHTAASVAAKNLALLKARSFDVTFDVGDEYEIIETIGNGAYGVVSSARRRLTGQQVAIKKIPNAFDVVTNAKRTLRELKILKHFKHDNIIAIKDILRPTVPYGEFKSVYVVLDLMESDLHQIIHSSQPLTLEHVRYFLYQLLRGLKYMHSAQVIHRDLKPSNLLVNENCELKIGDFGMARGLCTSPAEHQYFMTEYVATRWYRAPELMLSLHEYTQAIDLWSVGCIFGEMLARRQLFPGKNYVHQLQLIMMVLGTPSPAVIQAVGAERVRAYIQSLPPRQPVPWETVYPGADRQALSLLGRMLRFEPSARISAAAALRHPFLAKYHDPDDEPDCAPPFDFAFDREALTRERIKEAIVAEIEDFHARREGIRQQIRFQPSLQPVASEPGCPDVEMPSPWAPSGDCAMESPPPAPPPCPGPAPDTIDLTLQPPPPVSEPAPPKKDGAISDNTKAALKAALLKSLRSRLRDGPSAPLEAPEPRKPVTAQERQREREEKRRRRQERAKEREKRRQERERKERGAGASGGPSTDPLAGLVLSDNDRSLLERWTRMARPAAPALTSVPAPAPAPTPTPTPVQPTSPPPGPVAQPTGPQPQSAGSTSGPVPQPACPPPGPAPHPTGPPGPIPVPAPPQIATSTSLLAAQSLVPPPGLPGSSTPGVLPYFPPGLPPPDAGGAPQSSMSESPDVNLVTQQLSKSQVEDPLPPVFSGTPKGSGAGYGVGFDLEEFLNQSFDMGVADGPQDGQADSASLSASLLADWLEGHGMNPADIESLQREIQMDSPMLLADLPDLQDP
Setting [20] is: measured here: epithelial PC-3E GFP cell survival.
[21] abbreviates: measured here: mesenchymal TEM4-18 mCherry cell survival.
Where [22] appears, read: measured here: relative caspase fold change +Dox/-Dox.
Setting [23] is: measured here: total cells with miR-34 induction, stronger effect = lower value.
[24] abbreviates: measured here: total cells without miR-34 induction.

Values joined by “and” are separate entries in the source; they are usually repeats but may differ in a detail not shown here. Equal values may be shown once. Active and inactive are the calls of the source. Cut-off read from the data, not from the text of the source, unless noted: active = parasite load remaining mostly below about 12% (no sharp cut-off); inactive = mostly above about 10%.

Sequence of NAD(+) hydrolase SARM1 (Homo sapiens) (Q6SZW1 whole entry, looked up, the tested form may be a part): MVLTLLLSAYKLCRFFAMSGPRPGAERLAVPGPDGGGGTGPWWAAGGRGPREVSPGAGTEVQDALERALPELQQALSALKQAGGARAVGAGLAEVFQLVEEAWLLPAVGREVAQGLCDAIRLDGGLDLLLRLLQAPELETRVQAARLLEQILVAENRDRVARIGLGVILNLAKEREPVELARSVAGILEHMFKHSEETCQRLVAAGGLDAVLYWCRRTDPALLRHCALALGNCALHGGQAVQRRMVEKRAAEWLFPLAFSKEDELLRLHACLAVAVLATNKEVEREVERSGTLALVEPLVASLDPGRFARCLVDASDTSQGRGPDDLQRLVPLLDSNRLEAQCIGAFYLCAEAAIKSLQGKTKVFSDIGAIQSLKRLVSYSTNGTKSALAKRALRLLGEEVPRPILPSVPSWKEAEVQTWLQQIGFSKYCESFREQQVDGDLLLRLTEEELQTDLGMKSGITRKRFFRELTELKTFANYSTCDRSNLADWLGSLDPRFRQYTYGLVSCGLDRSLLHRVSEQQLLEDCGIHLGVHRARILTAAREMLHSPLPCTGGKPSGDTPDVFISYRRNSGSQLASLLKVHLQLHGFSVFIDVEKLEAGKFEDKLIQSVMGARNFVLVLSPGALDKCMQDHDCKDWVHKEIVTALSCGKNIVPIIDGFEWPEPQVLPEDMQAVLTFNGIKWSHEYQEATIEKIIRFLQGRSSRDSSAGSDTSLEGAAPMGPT

The viability is a per cent measure of how many cells are alive, often set against a control. Broadly, the inhibition is the change of the read-out against control, counted positive when it falls. In assay [1], `Clc1ccc(CSC(Cn2ccnc2)c2ccc(Cl)cc2Cl)cc1` (stereo not given) showed a score of 0.02. For the same molecule, the cytochrome c release ratio in assay [2] was 1.53. The same molecule displayed an inhibition of aggregation in assay [3] of 26.4%. Moreover, the parasite load remaining in assay [4] was 45.1% (inactive) and 43.8% (inactive) and 9.3% (inactive). For the same molecule, in [4], the viability was 77.3% and 59.6% and 86.4%. Besides, the nuclear beta-catenin stimulation was 4.8% (inactive) in assay [5] (at 10 µM) and 1.5% in assay [5] (stimulation, at 2 µM). In addition, in assay [6], the insulin secretion stimulation was 2.6% (inactive). In addition, the viability decrease in [7] is 101% (active). In addition, the tube area decrease in assay [8] was 110% (active). Also, the GLP1 secretion stimulation in assay [9] is 45.8% (active). Also, in assay [10], the inhibition of viability is 102% (active). The viability decrease (inhibition) in [11] is 141% (active); in assay [12] it was 104% (active). Moreover, the inhibition in [13] was 1.36% (inactive). For the same molecule, in [14], the red/green cell ratio (normalised) was 0.91 (inactive). Besides, the normalised cell number in [14] (setting [20]) turned out to be 1.1; in assay [14] (setting [21]), 1. In assay [15], the activity remaining is 106% (inactive). For the same molecule, the fold change was 0.925 (inactive) and 0.946 (inactive) and 1.1 (inactive) in assay [16] (stronger effect = lower value); 1.29 and 0.637 and 1.2 in assay [16] (setting [22]). Besides, the cell count in assay [16] (setting [23]) was 6020 and 7170 and 8360; in assay [16] (setting [24]), 6500 and 7580 and 7600. In addition, the z-score in assay [17] (MELAS cybrid survival, CellTiter-Glo 48 h, stronger effect = higher value) is -0.246 (inactive) and 0.0301 (inactive); in assay [17] (Rieske KO mouse fibroblast survival, CellTiter-Glo 72 h), -0.177 and -0.00115. The remaining NAD in assay [18] was 10 nM (inactive). Besides, the luciferase signal in assay [19] was 44 AU (inactive).
For `Oc1ccc(Cl)cc1`, the score in assay [1] was found to be 0.2. In assay [2], the cytochrome c release ratio came out at 0.97. The same molecule registered an inhibition of aggregation in assay [3] of 31.7%. In addition, the parasite load remaining in assay [4] was 99.5% (inactive) and 63.2% (inactive). For the same molecule, in assay [4], the viability was 70.5% and 93.7%. Besides, the nuclear beta-catenin stimulation in assay [5] (at 10 µM) is 0.8% (inactive); in assay [5] (stimulation, at 2 µM), 0.5%. Further, in [6], the insulin secretion stimulation is -0.7% (inactive). Also, the viability decrease in [7] was 21.3% (inactive). Further, the tube area decrease in assay [8] is 12.2% (inactive). Moreover, the GLP1 secretion stimulation in assay [9] is 0.3% (inactive). In addition, the inhibition of viability in [10] was 17.9% (inactive). Also, the viability decrease (inhibition) was 34.5% (inactive) in assay [11] and 6.1% (inactive) in assay [12]. In [13], the inhibition is 15% (inactive). The red/green cell ratio (normalised) in [14] is 0.99 (inactive). The values for the normalised cell number in [14] (setting [20]) and in [14] (setting [21]) were 1.1 and 1.09, respectively. Further, the activity remaining in assay [15] is 115% (inactive). In addition, the fold change in [16] (stronger effect = lower value) is 0.923 (inactive); in assay [16] (setting [22]), 1.34. Further, the cell count in assay [16] (setting [23]) amounted to 11600; in assay [16] (setting [24]), 12500. In addition, in assay [18], the remaining NAD is 10 nM (inactive). Further, the luciferase signal in assay [19] is 52 AU (inactive).
For `CC(C)=CC1C(C(=O)OCc2cccc(Oc3ccccc3)c2)C1(C)C` (stereo not given), the parasite load remaining in assay [4] is 123% (inactive). This molecule also displayed a viability in assay [4] of 88.5%. The nuclear beta-catenin stimulation was 1.3% (inactive) in assay [5] (at 10 µM) and 2.5% in assay [5] (stimulation, at 2 µM). For the same molecule, in assay [6], the insulin secretion stimulation was 2.9% (inactive). Moreover, in assay [7], the viability decrease was -21.3% (inactive). In addition, the tube area decrease in assay [8] was -14.2% (inactive). Also, in assay [9], the GLP1 secretion stimulation was 1.7% (inactive). In [10], the inhibition of viability is 15.9% (inactive). Moreover, the viability decrease (inhibition) was 16.2% (inactive) in assay [11] and 31.4% (inactive) in [12]. Moreover, in assay [13], the inhibition is -5.61% (inactive). Besides, the red/green cell ratio (normalised) in assay [14] is 0.95 (inactive). The normalised cell number in [14] (setting [20]) worked out at 1.25; in assay [14] (setting [21]), 1.19. For the same molecule, the activity remaining in assay [15] was 99.1% (inactive). Besides, the remaining NAD in [18] was 10 nM (inactive).
Regarding `CC[n+]1c(-c2ccccc2)c2cc(N)ccc2c2ccc(N)cc21`, the score in assay [1] worked out at 0.43. Also, the cytochrome c release ratio in assay [2] amounted to 0.84. The molecule further displayed an inhibition of aggregation in assay [3] of 47.5%. Besides, in [4], the parasite load remaining was 116% (inactive). Further, the viability in assay [4] was 83.5%. Further, the nuclear beta-catenin stimulation is 17.6% (inactive) in [5] (at 10 µM) and 1% in assay [5] (stimulation, at 2 µM). For the same molecule, the insulin secretion stimulation in assay [6] was 2.1% (inactive). The viability decrease in assay [7] was -24.6% (active). Moreover, the tube area decrease in assay [8] is 29.5% (inactive). Moreover, in assay [9], the GLP1 secretion stimulation is -2.8% (inactive). For the same molecule, the inhibition of viability in assay [10] is 79.1% (active). For the same molecule, the viability decrease (inhibition) in [11] was 52.1% (active); in [12], 83.7% (active). Moreover, in [13], the inhibition is 7.37% (inactive). Further, the red/green cell ratio (normalised) in assay [14] is 2.8 (inactive). Moreover, the normalised cell number in assay [14] (setting [20]) was 0.31; in [14] (setting [21]) it was 0.87. Further, the activity remaining in assay [15] is 95.2% (inactive). In assay [18], the remaining NAD is 10 nM (inactive). Moreover, in assay [19], the luciferase signal was 104 AU (inactive).

Values taken from PubChem BioAssay.
